Among the data in PubChem BioAssay (NCATS) are Potency, activity change, negative = inhibition and max response values, retold here.

Test [1] concerns the target Cytochrome P450 3A4 (Homo sapiens) (UniProt P08684). The test can be described thus: qHTS Assay for Inhibitors and Substrates of Cytochrome P450 3A4 (AID 884). Further: on the % scale 0 is the no-effect control and ±100 the full control effect; nearly all actives have a fitted effect of over 50% in size. The gist of the method: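 Luminescent readout of luciferin produced by CYP3A4 (20 nM) dealkylation of Luciferin-PPXE, 25 uM (its KM). NADPH-driven reaction ran 60 min at RT after 10 min compound preincubation; data scaled to 57 uM ketoconazole as 100% inhibition.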

The nature of test [2]: Confirmation and Secondary Assay for Modulators of Hemoglobin Beta Chain Splicing at IVS2 654 locus (AID 910).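 Further: HeLa cells stably carrying EGFP split by mutant beta-globin IVS2-654 intron; per-well total GFP intensity by laser scanning cytometry after 2-day treatment; % of control where 0% means no effect.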 The essentials:
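Readout: per-well total peak green fluorescence (488 nm ex, 500–520 nm em) from objects 5–250 µm, reflecting correct splicing of an EGFP-654 reporter. Compounds were applied for 2 days at 37 °C to overnight-plated HeLa EGFP-654 cells; controls were DMSO and 500 nM IVS2-654 PNA.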

The nature of test [3]: Confirmation and Secondary Assay for Modulators of Hemoglobin Beta Chain Splicing at IVS2 705 locus (AID 930).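 Further: HeLa cells stably expressing the EGFP-705 splicing reporter; GFP fluorescence per well restored by corrected splicing of the IVS2-705 intron in EGFP; % of control where 0% means no effect.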 The gist of the method:
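Fluorescence gain (488 nm laser, 500-520 nm PMT) reflects restored correct splicing of a mutant IVS2-705 intron inside EGFP in stably transfected HeLa cells after 2-day compound treatment.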

Test [4] is described as follows: qHTS Assay for Lipid Storage Modulators (AID 1519; calls by dose curve; on activity change, negative = inhibition: on the % scale 0 is the no-effect control and ±100 the full control effect). Conditions: Drosophila S3 cells, BODIPY lipid droplet/cell ratio, laser cytometry, cells loaded with oleic acid; for activity change, negative = inhibition: at 57.5 µM (top of the series). The essentials:
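Cells seeded at 5,000 per well were treated with compounds over a concentration series and loaded with oleic acid (400 uM, as added). Lipid droplet fluorescence (488 nm excitation, 500-530 nm channel) was read by laser-scanning cytometry and normalized to 20 uM Triacsin C.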

The target in test [5] is Ubiquitin carboxyl-terminal hydrolase 1 (Homo sapiens) (UniProt O94782). The test can be described thus: Inhibitors of USP1/UAF1: Pilot qHTS (AID 504865).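 Further: rhodamine fluorescence freed from ubiquitin-rhodamine substrate followed over time; top concentration of the series differs between compounds; on the % scale 0 is the no-effect control and ±100 the full control effect; nearly all actives have a fitted effect of over 35% in size.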 The gist of the method: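 USP1/UAF1 complex (1nM) preincubated with compound 15 min at room temperature, then Ub-Rho substrate (150nM final) added. Fluorescence read kinetically at 480/540 nm, 6 reads every 60 seconds. Buffer: 50mM HEPES pH 7.8, 0.5mM EDTA, 0.1 mg/ml BSA, 1mM TCEP, 0.01% Tween-20.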
Ubiquitin carboxyl-terminal hydrolase 1 (Homo sapiens), sequence (O94782 whole entry, looked up): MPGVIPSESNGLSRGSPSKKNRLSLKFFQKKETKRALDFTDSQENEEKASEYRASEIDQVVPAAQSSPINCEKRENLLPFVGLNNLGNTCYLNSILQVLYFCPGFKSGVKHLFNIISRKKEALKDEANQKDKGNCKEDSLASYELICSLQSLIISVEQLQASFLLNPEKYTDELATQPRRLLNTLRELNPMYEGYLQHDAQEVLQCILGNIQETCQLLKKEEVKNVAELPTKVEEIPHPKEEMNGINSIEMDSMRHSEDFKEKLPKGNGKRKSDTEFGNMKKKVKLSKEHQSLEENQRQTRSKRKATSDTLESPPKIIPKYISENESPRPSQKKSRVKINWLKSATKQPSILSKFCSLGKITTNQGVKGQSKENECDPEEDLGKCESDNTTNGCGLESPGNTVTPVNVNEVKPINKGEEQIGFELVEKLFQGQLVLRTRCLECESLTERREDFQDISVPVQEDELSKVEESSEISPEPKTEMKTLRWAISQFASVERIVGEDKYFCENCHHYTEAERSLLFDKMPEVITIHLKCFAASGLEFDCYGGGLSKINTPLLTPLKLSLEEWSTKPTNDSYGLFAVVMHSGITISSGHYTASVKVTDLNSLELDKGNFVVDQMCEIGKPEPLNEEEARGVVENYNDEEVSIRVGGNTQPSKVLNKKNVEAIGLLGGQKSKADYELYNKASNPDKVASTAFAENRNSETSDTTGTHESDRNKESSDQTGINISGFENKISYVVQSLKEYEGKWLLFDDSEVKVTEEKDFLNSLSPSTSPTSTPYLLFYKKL

For test [6], the target named is Cytochrome P450 2D6 (Homo sapiens) (UniProt P10635). Description: Cytochrome P450 family 2 subfamily D member 6 (CYP2D6) small molecule antagonists: luciferase biochemical (cell-free) qHTS assay (AID 1645840; active means well fitted curve in the direction sought with a large enough effect in the repeat runs; an effect the other way counts as inactive or inconclusive; further: on the % scale 0 is the no-effect control and ±100 the full control effect; nearly all actives have a fitted effect of over 55% in size). The essentials: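 P450-Glo CYP2D6 system: proluciferin substrate converted by enzyme to luciferin, read by luminescence proportional to activity. Enzyme-substrate mix with compound 10 min at room temperature, then NADPH regeneration 1 h before detection reagent.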
Cytochrome P450 2D6 (Homo sapiens), sequence (P10635 whole entry, looked up): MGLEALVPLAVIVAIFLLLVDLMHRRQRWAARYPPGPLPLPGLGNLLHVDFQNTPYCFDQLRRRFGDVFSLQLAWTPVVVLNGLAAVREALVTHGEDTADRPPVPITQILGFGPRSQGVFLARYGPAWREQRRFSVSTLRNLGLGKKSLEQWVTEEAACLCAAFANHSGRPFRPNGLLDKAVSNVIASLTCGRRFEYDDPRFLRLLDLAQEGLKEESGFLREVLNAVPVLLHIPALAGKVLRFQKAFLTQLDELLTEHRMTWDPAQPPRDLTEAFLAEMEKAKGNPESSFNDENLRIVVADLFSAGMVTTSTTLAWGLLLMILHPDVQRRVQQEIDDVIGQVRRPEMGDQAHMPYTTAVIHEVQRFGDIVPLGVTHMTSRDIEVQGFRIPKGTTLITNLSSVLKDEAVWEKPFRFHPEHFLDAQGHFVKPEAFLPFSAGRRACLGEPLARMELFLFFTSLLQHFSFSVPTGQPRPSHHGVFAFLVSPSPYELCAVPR

In test [7] the target is Cytochrome P450 2C9 (Homo sapiens) (UniProt P11712). Description: Cytochrome P450 family 2 subfamily C member 9 (CYP2C9) small molecule antagonists: luciferase biochemical (cell-free) qHTS assay (AID 1645842; active means well fitted curve in the direction sought with a large enough effect in the repeat runs; an effect the other way counts as inactive or inconclusive; further: on the % scale 0 is the no-effect control and ±100 the full control effect; nearly all actives have a fitted effect of over 55% in size). The gist of the method:
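P450-Glo CYP2C9 system: proluciferin substrate with enzyme in mix containing 0.4% BSA, 10 min at room temperature, then NADPH regeneration solution added and incubated 1 h at 37C. Detection reagent stopped reaction; luminescence read after 20 min as RLU.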

Test [8] addresses Cytochrome P450 3A4 (Homo sapiens) (UniProt P08684). The test can be described thus: qHTS Assay for Activators of Cytochrome P450 3A4 (AID 885). Further: nearly all actives have a fitted effect of over 65% in size. The gist of the method:
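Human CYP3A4 dealkylates Luciferin-PPXE to luciferin, which luciferase detection converts to light. Substrate was at its KM (25uM), buffer 200mM KPO4, reaction 60 min at RT.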

Where [9] appears, read: measured here: cell count channel max response.
Setting [10] is: measured here: lipid channel max response.

Records with an inconclusive call do not appear. Active and inactive are the calls of the source. Unless noted, the call rests on the fitted dose curve; in most records, active means well fitted curve in the direction sought with a large enough effect; inconclusive means small, poorly fitted or top-dose-only effect, or another doubt; inactive means no such curve, though single readings can be large; an effect the other way counts as inactive or inconclusive.

Cytochrome P450 3A4 (Homo sapiens), sequence (P08684 whole entry, looked up): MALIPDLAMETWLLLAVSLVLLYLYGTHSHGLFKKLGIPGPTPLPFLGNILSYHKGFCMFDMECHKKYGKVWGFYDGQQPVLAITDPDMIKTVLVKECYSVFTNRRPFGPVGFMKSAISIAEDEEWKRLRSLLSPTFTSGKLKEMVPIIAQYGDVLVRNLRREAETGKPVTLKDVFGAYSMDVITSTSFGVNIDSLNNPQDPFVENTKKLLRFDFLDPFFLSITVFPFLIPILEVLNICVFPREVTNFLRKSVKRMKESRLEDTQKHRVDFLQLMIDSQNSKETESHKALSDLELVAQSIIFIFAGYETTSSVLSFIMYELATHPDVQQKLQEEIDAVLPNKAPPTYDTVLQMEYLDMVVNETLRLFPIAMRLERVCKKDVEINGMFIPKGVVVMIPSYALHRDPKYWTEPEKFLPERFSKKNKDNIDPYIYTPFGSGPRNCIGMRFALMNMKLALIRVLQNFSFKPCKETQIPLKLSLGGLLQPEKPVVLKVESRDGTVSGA
Cytochrome P450 2C9 (Homo sapiens), sequence (P11712 whole entry, looked up): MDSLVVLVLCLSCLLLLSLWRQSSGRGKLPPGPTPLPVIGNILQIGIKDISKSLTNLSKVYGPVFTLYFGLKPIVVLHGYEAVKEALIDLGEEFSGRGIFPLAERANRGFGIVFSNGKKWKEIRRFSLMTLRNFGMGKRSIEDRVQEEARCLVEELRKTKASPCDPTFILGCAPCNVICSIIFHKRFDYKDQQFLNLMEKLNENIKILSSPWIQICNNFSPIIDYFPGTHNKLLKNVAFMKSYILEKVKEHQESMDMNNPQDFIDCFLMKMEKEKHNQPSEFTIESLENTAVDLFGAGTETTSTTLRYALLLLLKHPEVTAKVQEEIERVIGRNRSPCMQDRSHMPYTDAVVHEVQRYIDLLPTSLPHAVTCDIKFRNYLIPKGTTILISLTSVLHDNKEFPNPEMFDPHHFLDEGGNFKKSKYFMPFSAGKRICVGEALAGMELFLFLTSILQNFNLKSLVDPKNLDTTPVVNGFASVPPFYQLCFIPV

With `COC1C(O)C(OC2CC[C@]3(C=O)C4C(OC(C)=O)C[C@@]5(C)C(C6=CC(=O)OC6)CC[C@]5(O)C4CC[C@]3(O)C2)OC(C)C1OC(C)=O` (stereo not given in full), the Potency result in test [1], in test [2] and in test [3] was “inactive” throughout. For the same compound, the activity change, negative = inhibition in test [4] was 4.28% (inactive). Also, the max response in test [4] (setting [9]) was determined as 10%; in test [4] (setting [10]), 17.4%.
As to `C[C@@]12CCC3C(CCC4=CC(=O)CC[C@]43C)C1CCC2O` (stereo not given in full), the Potency entry in test [1], in test [2] and in test [3] was “inactive” in each case. In test [4], the activity change, negative = inhibition was -1.38% (inactive). For the same compound, the max response in test [4] (setting [9]) was found to be 0.874%; in test [4] (setting [10]), 1.24%.
On to `CC1(C)N([O-])[N+](=O)C1(C)Br` (stereo not given), for which the Potency result in test [1], in test [2] and in test [3] was “inactive” throughout. In addition, the activity change, negative = inhibition in test [4] is 1.13% (inactive). Moreover, the values for the max response in test [4] (setting [9]) and in test [4] (setting [10]) were -4.64% and -5.74%, respectively.
On to `CC(=O)Oc1ccc(Cl)c2cccnc12`, for which the Potency result in test [1], in test [2], in test [3], in test [5], in test [6] and in test [7] was “inactive” in each case.
As for `CC(=O)OC1CC2C(C)(C)C(O)C=C[C@@]2(C)C2CC[C@]3(C)C(=CC(=O)OC3c3ccoc3)[C@]12C` (stereo not given in full), the Potency result in test [8], in test [2] and in test [3] was “inactive” throughout. In addition, the activity change, negative = inhibition in test [4] was 6.31% (inactive). Further, the max response in test [4] (setting [9]) is -2.89%; in test [4] (setting [10]), 6.06%.
`CN1CC(CNC(=O)OCc2ccccc2)CC2c3cccc4c3c(cn4C)CC21` (stereo not given): the Potency result in test [2] and in test [3] was “inactive” in each case. Further, the activity change, negative = inhibition in test [4] is 7.09% (inactive). Besides, the values for the max response in test [4] (setting [9]) and in test [4] (setting [10]) were -1.98% and 5.84%, respectively.
